Compound activity deposited in PubChem BioAssay by National Center for Advancing Translational Sciences (NCATS).
HEK293 tox: cytotoxic compounds in HEK 293 cells | HEK 293 viability, ATP luminescence (CellTiter-Glo), 48-72 h | actives 6.6% (n = 94,000) | Potency, µM (series often up to 115 µM), usual class: inhibitors; also: nearly all actives have a fitted effect of over 60% in size
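250 HEK 293 cells/well; compound by pintool; incubated 48 or 72 hr at 37 degree Celsius; CellTiter-Glo added, 10 min RT, luminescence imaged.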
FLuc inh: inhibitors of firefly (Photinus pyralis) luciferase; purified P. pyralis luciferase, luminescence, biochemical; actives 2.5% (n = 76,000); AID 1347043; Potency, µM (series often up to 115 µM), usual class: inhibitors; P08659; also: nearly all actives have a fitted effect of over 65% in size
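Cell-free enzyme assay, 10nM P. pyralis luciferase, luciferin and ATP each at 10uM. Inhibition profiled over a 6-point titration, read as luminescence.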
NIH3T3 tox: kills NIH 3T3 cells; Potency, µM (titrated, usually from 96.7 µM), usual class: inhibitors; NIH 3T3 viability, CellTiter-Glo ATP luminescence, 48-72 h; actives 4.3% (n = 94,000); also: nearly all actives have a fitted effect of over 55% in size
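Mouse fibroblast NIH 3T3 cells, 400 per well, received compound via pintool and were incubated for 48 or 72 hr prior to CellTiter-Glo ATP luminescence measurement.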
hNpr1 antagonist: antagonists of human natriuretic peptide receptor Npr1; HEK293 hNpr1 GloSensor cGMP, ANP-stimulated luminescence; Potency, µM (top dose mostly 46.3 µM), hits mostly inhibitors; AID 1347048; actives 1.6% (n = 76,000); calls by dose curve; also: nearly all actives have a fitted effect of over 60% in size
Target sequence (P16066 whole entry, looked up): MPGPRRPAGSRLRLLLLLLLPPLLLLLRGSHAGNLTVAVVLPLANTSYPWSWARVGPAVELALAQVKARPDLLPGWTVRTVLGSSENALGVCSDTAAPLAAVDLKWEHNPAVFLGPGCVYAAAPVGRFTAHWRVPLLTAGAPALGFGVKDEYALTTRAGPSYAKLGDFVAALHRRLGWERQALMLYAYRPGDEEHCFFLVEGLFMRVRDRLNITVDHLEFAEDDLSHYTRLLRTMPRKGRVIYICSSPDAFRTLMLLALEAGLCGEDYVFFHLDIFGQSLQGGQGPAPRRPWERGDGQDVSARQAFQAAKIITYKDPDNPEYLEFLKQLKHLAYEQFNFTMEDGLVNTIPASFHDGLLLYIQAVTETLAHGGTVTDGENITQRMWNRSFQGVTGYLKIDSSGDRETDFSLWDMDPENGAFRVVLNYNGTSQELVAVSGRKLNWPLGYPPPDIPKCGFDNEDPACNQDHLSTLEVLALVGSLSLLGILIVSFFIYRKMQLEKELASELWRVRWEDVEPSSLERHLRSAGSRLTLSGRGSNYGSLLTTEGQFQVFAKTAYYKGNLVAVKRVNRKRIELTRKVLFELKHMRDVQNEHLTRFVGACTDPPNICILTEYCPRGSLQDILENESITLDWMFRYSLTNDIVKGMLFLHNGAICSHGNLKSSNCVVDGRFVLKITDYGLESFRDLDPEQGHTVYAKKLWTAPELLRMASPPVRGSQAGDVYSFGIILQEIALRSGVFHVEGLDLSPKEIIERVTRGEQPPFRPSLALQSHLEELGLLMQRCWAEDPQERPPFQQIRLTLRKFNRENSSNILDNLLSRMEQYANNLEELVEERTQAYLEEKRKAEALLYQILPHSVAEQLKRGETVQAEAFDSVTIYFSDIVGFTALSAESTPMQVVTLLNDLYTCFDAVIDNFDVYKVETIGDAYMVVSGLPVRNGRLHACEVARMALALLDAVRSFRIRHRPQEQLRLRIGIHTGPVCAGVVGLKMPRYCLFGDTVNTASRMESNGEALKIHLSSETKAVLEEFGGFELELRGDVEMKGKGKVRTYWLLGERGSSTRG
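Compound pre-incubated 30 min at room temperature on GloSensor-loaded HEK293 cells stably carrying hNpr1 and the pGS-40F cGMP biosensor. Stimulation uses hNppA at 0.1 nM final; luminescence is taken at baseline and 20 min post-agonist.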
Each line names hits and unclear results; the compound was inactive in the other large screens; ! = repeats disagree. Sampled rows, rich in hits. Any-hit rate of the full collection: about 11%. Unless noted, calls follow the shape of the dose curve; as a rule, active = well fitted curve in the direction sought with a large enough effect; inconclusive = small, poorly fitted or top-dose-only effect, or another doubt; inactive = no such curve, though single readings can be large; an effect the other way counts as inactive or inconclusive.

CCOC(=O)C1=C(C)N=C2SC=C(CC(=O)N3CCC(C)CC3)N2C1c1cccc(OC)c1 (stereo not given)	HEK293 tox inconclusive, NIH3T3 tox inconclusive
O=C(c1ccnc(CC2CC(=O)N(c3ccccc3)C2)c1)N1CCCCC1 (stereo not given)	none
COc1ccc(CCC(=O)N2CCC(Cc3nc(C4CCOCC4)no3)CC2)cc1	HEK293 tox inconclusive
CCNc1cc(N2CCC(CCC(=O)N3CCN(c4ncccn4)CC3)CC2)ncn1	HEK293 tox 50µM, NIH3T3 tox inconclusive, hNpr1 antagonist inconclusive
Cc1cc(F)ccc1OCC(=O)c1ccc2c(c1)N(C(C)C(=O)N1CCCCC1)C(=O)CO2 (stereo not given)	HEK293 tox 50.1µM, FLuc inh inconclusive, NIH3T3 tox inconclusive
CC(C)CN(CC1CN(C(=O)c2cccc(Cl)c2)CCO1)C(=O)c1cccc2ccccc12 (stereo not given)	HEK293 tox 35µM, NIH3T3 tox inconclusive
CCCc1nnc(C[C@@H]2C[C@@H](C(C)C)[C@H](CN3CCC(O)CC3)C=C2C)o1	none
O=C(O)CCC(=O)N1CCC2(Cc3ccccc3N(C(=O)c3ccc(Cl)cc3)C2)C1 (stereo not given)	none (no result: FLuc inh, hNpr1 antagonist)
O=C(C1CCCO1)N1CCCC(c2ccccc2)(c2ccccc2)C1 (stereo not given)	HEK293 tox inconclusive
Cc1nn(-c2ccccc2)c2c1C(C1CC1)N(C1CN(C(=O)c3ccc(F)cc3)C1)C2=O (stereo not given)	HEK293 tox 44.7µM, NIH3T3 tox inconclusive (no result: FLuc inh, hNpr1 antagonist)
O=C(Nc1cccc(Cl)c1)C1CCN(C(=O)c2ncn3c2COC(c2ccc(F)cc2)C3)CC1 (stereo not given)	HEK293 tox inconclusive, FLuc inh inconclusive, hNpr1 antagonist inconclusive
CC1(c2cccnc2)N(CC2CC2)C(=O)OC12CCN(C(=O)c1cccc(O)c1)CC2 (stereo not given)	NIH3T3 tox 35.5µM
COCC(=O)N[C@H]1C[C@@H](c2nc(-c3ccc(OC(F)(F)F)cc3)no2)N(C)C1	HEK293 tox inconclusive, FLuc inh inconclusive, NIH3T3 tox inconclusive
COC(=O)C1=C(C)N=C2SC=C(CC(=O)NCCc3cccs3)N2C1c1ccccc1Cl (stereo not given)	HEK293 tox inconclusive, NIH3T3 tox inconclusive, hNpr1 antagonist inconclusive
O=C(O)C[C@@H]1CCN(Cc2ccccc2)C[C@@H]1CCN1C[C@@H]2C[C@H](C1)c1cccc(=O)n1C2	none
COCCN1C(=O)c2ccccc2C(C(=O)Nc2nc(C)cs2)C12CCCCC2 (stereo not given)	none
CC(C)CN1CC[C@H](c2nc3ccccc3n2C)C1	HEK293 tox inconclusive, FLuc inh 22µM
O=C(Nc1ccccc1)N1CCC(Oc2ccccc2-c2nc(-c3ccccc3)no2)C1 (stereo not given)	HEK293 tox 25µM, FLuc inh inconclusive, NIH3T3 tox 32µM
Cc1nc(CN2Cc3nc(OCc4ccc(F)cc4)ccc3OCC2=O)cs1	HEK293 tox 70.8µM, NIH3T3 tox inconclusive, hNpr1 antagonist inconclusive
COc1ccccc1-c1cnc(Nc2ccc(Cl)cn2)c2c1CCO2	HEK293 tox 63.1µM, FLuc inh inconclusive, NIH3T3 tox inconclusive
COc1ccc(F)cc1-c1cccc(C(=O)NCCNC(=O)Nc2ccccc2F)c1	HEK293 tox 20µM, NIH3T3 tox inconclusive (no result: FLuc inh, hNpr1 antagonist)
CCCNc1cc(N2CCC(CCC(=O)NCC3CC3)CC2)ncn1	none
CN(C)[C@H]1CCN(Cc2cccc(C(=O)O)c2)C[C@H]1CCC(=O)O	none
COCc1ccc2c(c1)c(OC(C)(C)C(=O)NCc1ccncc1)nn2Cc1cccc(OC)c1	HEK293 tox inconclusive, NIH3T3 tox 10µM
CC1=C[C@@H](CN2CCOCC2)[C@H](C(C)C)C[C@H]1Cc1nnc(-c2ccc(N(C)C)cc2)o1	HEK293 tox inconclusive, NIH3T3 tox inconclusive
COc1ccc(-c2cccc(C(=O)N3CCC(NC(=O)Nc4ccccc4)CC3)c2)nn1	none (no result: FLuc inh, hNpr1 antagonist)
O=C(CCc1ccccc1)N1CC(Oc2ccccc2-c2nc(-c3ccccc3)no2)C1	HEK293 tox 40µM, NIH3T3 tox 35µM (no result: FLuc inh, hNpr1 antagonist)
O=C(C1CCCC1)N1CCc2nc(-c3ccccc3)nc(-c3ccc(Cl)cc3)c2C1	HEK293 tox 35µM, NIH3T3 tox inconclusive
COc1ccccc1-c1cnc(Nc2cccnc2)c2c1CCO2	HEK293 tox 79.4µM, FLuc inh inconclusive, NIH3T3 tox inconclusive, hNpr1 antagonist inconclusive
Cn1ccc(NC(=O)C2(C)CCCc3cnc(NCc4ccccc4)nc32)n1 (stereo not given)	HEK293 tox inconclusive, NIH3T3 tox 44.7µM
Cc1cccc(CN2CCc3c(n(Cc4cccnc4)n(-c4ccccc4)c3=O)C2)n1	NIH3T3 tox 100µM
CC(C)C(=O)NC1CCN(c2ccc3nnc(-c4ccccc4)n3n2)C1 (stereo not given)	none (no result: FLuc inh, hNpr1 antagonist)
CN(C)C[C@@H]1CN(Cc2ccncc2)C[C@H]1NC(=O)c1ccc(Cl)cc1	HEK293 tox 39.8µM, NIH3T3 tox inconclusive
CN1CCC2(C1)CN(CC1CC1)c1ccc(C(=O)NCCOc3ccccc3)cc12 (stereo not given)	HEK293 tox 56µM, NIH3T3 tox 40µM
O=C1NC2(CCN(Cc3ccsc3)C2)COc2ccccc21 (stereo not given)	HEK293 tox inconclusive, NIH3T3 tox 40µM
COc1ccc(NC(=O)N2CCC(C)(c3noc(C)n3)CC2)cc1OC	none (no result: FLuc inh, hNpr1 antagonist)
O=C(NCc1cccs1)c1nc2sccn2c1-c1cccnc1	NIH3T3 tox inconclusive (no result: FLuc inh, hNpr1 antagonist)
COc1ccc(-c2nc(C3CC3)nc3c2CN(C(=O)c2ccccc2F)CC3)cc1	NIH3T3 tox 28µM (no result: FLuc inh, hNpr1 antagonist)
CCn1cc(-c2ccc(Cl)cc2)cc1C(=O)N1CCCN(C)CC1	HEK293 tox 25µM, NIH3T3 tox 18µM
Cc1ccc(-c2ncc(C(=O)Nc3cccc(Br)c3)c(-c3ccncc3)n2)cc1	HEK293 tox 25.1µM, NIH3T3 tox inconclusive
CCC1=C(C(=O)OC)C(c2cccc(C)c2)N2C(CC(=O)Nc3ccc(OC)cc3)=CSC2=N1 (stereo not given)	HEK293 tox 40µM, NIH3T3 tox inconclusive
CC(CCc1ccccc1)NC(=O)Cn1cccc1-c1nc(-c2ccccc2)no1 (stereo not given)	none
N#Cc1ccc(NC2CC(c3cc(N4CCC(O)C4)ncn3)C2)nc1 (stereo not given)	NIH3T3 tox 15.8µM
CCc1ccc(N2CC(c3noc(-c4ccc(OC)cc4OC)n3)CC2=O)cc1 (stereo not given)	HEK293 tox inconclusive, NIH3T3 tox inconclusive
COc1ccc(OCc2nc(C)c(CCO)c(=O)n2CC(=O)NCc2cccs2)cc1	none
COc1ccccc1Oc1ncccc1CNC(=O)Nc1cccc(C#N)c1	HEK293 tox inconclusive, NIH3T3 tox 32µM
Cc1ccc([S+](=O)([O-])N2CC(N3C(=O)c4c(c(C)nn4-c4ccccc4)C3C3CC3)C2)cc1 (stereo not given)	none (no result: FLuc inh, hNpr1 antagonist)
CC1=C[C@@H](CN2CCN(c3cnccn3)CC2)[C@H](C(C)C)C[C@H]1Cc1nnc(-c2ccc([N+](=O)[O-])cc2)o1	HEK293 tox inconclusive, NIH3T3 tox inconclusive
COc1ccccc1C(O)c1nc(Nc2ccc(C(C)C)cc2)n[nH]1 (stereo not given)	HEK293 tox 100µM, NIH3T3 tox inconclusive
COCCN1C(=O)c2cccn2CC1CNC(=O)c1cccc(OC)c1 (stereo not given)	none
Cc1ccccc1C(=O)NC1CCN(c2nccc(Nc3ccccc3F)n2)CC1	HEK293 tox 20µM, NIH3T3 tox inconclusive (no result: FLuc inh, hNpr1 antagonist)
COc1ccc(Cl)cc1-c1ccc2c(c1)C(=O)N1CC[C@H](N)C[C@H]1C(=O)N2	HEK293 tox 25µM, NIH3T3 tox 32µM
COc1cccc(NC(=O)C2(C)CCc3cnc(N4CCOCC4)nc32)c1 (stereo not given)	HEK293 tox inconclusive, NIH3T3 tox inconclusive
COc1ccc(NC(=O)c2ccc3oc(-c4ccncc4)nc3c2)cc1	none (no result: FLuc inh, hNpr1 antagonist)
